{
  "source": "paper PMC4336329",
  "about": "(PLoS ONE, 2015)",
  "note": "In all, about 310,000 compounds went through this assay and about 14,000 (4.5%) showed an effect of 50% or more. The effect is printed as a negative number. The full list was thinned out, with strong results kept by preference.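 Further: peak tail current of the secondary pulse compared with the same well before compound.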",
  "data": [
    {"biological_target": "human ether-à-go-go-related gene (hERG) potassium channel (human, UniProt Q12809)", "sequence (Q12809 whole entry, looked up)": "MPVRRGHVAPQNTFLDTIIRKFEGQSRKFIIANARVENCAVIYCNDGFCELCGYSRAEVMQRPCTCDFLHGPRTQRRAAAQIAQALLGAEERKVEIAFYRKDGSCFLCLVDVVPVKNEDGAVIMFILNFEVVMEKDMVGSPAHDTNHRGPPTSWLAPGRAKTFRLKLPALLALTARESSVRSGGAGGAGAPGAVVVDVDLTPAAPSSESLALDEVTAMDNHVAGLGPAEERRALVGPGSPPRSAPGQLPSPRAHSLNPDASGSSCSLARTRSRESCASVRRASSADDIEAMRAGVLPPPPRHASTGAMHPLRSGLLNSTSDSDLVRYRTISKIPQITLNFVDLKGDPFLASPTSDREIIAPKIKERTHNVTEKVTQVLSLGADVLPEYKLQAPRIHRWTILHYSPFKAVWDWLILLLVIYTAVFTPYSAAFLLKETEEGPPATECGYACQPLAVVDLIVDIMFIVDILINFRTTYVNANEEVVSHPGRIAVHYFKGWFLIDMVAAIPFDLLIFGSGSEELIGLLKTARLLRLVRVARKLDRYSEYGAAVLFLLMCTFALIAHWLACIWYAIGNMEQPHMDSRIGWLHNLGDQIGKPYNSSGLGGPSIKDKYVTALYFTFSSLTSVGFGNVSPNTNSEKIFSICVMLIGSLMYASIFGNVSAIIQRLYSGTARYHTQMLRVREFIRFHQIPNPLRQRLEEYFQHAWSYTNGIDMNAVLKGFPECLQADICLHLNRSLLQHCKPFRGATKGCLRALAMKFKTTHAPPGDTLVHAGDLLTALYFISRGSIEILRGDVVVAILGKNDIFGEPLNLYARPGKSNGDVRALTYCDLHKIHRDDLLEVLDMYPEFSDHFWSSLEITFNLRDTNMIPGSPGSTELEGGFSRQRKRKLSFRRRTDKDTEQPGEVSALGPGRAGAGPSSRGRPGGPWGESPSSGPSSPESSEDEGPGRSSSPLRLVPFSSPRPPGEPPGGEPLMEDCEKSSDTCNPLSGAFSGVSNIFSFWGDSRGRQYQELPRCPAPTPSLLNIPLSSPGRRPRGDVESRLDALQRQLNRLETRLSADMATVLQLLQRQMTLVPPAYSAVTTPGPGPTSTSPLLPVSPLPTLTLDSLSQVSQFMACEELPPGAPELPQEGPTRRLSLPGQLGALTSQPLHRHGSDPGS", "test": "primary screen, population patch clamp on CHO cells stably expressing hERG; higher = less effect of the substance", "units": {"hERG current change (%, negative = inhibition) at 10uM": "%"}, "values": [
      {"smiles": "OCCC1CN(Cc2ccccn2)CCN1C1CCCC1", "note": "(stereo not drawn)", "hERG current change (%, negative = inhibition) at 10uM": 9.91},
      {"smiles": "Cc1c(Cl)c([N+](=O)[O-])nn1CCCC(=O)N1CCN(c2ccccc2)CC1", "hERG current change (%, negative = inhibition) at 10uM": -58},
      {"smiles": "Cc1nc2cc(-c3cccc(F)c3)nn2c(C)c1CCC(=O)NC(C)c1ccc2c(c1)OCCO2", "note": "(stereo not drawn)", "hERG current change (%, negative = inhibition) at 10uM": -44.6},
      {"smiles": "Cl.c1cc(CNC23CC4CC(CC(C4)C2)C3)ccn1", "hERG current change (%, negative = inhibition) at 10uM": -20.2},
      {"smiles": "Cc1cc(C)n2c(Br)c(CN3CC4CC(C3)c3cccc(=O)n3C4)nc2n1", "note": "(stereo not drawn)", "hERG current change (%, negative = inhibition) at 10uM": 0.651},
      {"smiles": "COc1ccccc1Nc1nc(C)cc(=O)[nH]1", "hERG current change (%, negative = inhibition) at 10uM": -7.91},
      {"smiles": "O=C(CSc1nc2ccccc2[nH]1)c1ccco1", "hERG current change (%, negative = inhibition) at 10uM": -4.74},
      {"smiles": "N#CC1=C(N)OC2=C(C(=O)CCC2)[C@]12C(=O)N(CC(N)=O)c1ccccc12", "hERG current change (%, negative = inhibition) at 10uM": 4.73},
      {"smiles": "CC(NS(=O)(=O)c1ccc(Br)cc1)C(=O)NC1CCCCCC1", "note": "(stereo not drawn)", "hERG current change (%, negative = inhibition) at 10uM": 5.35},
      {"smiles": "O=C(CN1CC[n+]2c(-c3ccccc3)csc21)c1ccc(Br)cc1.[Br-]", "hERG current change (%, negative = inhibition) at 10uM": -40.6},
      {"smiles": "OCC1(CCCc2ccccc2)CCN(Cc2cc(F)ccc2F)CC1", "hERG current change (%, negative = inhibition) at 10uM": -69.5},
      {"smiles": "CCc1ccc(OCC(=O)N(Cc2cccs2)C2CCS(=O)(=O)C2)cc1", "note": "(stereo not drawn)", "hERG current change (%, negative = inhibition) at 10uM": -47.8},
      {"smiles": "COCCN(CCOC)CC(O)COC(c1ccccc1)c1ccccc1", "note": "(stereo not drawn)", "hERG current change (%, negative = inhibition) at 10uM": -35.9},
      {"smiles": "CC(C)OC(=O)/C(C#N)=C\\c1cccnc1", "hERG current change (%, negative = inhibition) at 10uM": 26.3},
      {"smiles": "NNC(=O)c1sccc1OCc1ccc(Cl)cc1", "hERG current change (%, negative = inhibition) at 10uM": 2.41},
      {"smiles": "O=C(c1ccc(CS(=O)Cc2cccc(Cl)c2)o1)N1CCN(C2CCCCC2)CC1", "note": "(stereo not drawn)", "hERG current change (%, negative = inhibition) at 10uM": -16.5},
      {"smiles": "CCOc1cccc(CN(C)CC2CCCN(CCc3ccc(Cl)cc3)C2)c1O", "note": "(stereo not drawn)", "hERG current change (%, negative = inhibition) at 10uM": -69.7},
      {"smiles": "COc1ccc(S(=O)(=O)N2CCCC2)cc1C(=O)O", "hERG current change (%, negative = inhibition) at 10uM": 30.4},
      {"smiles": "C/C=C(\\C)C(=O)NCCN1C2=NC[C@H](C)N2C[C@@H]1Cc1ccc(OC)cc1", "hERG current change (%, negative = inhibition) at 10uM": -4.7},
      {"smiles": "CCOc1cccc(CN2CCN(Cc3ccc(C)o3)C(CCO)C2)c1O", "note": "(stereo not drawn)", "hERG current change (%, negative = inhibition) at 10uM": -13.1},
      {"smiles": "O=C(O)c1ccc(CSc2nnc(-c3ccc(Cl)cc3)o2)cc1", "hERG current change (%, negative = inhibition) at 10uM": 26.5},
      {"smiles": "CCN(CC)Cc1c(C(=O)N/N=C/c2c(Cl)cccc2Cl)nnn1-c1nonc1N", "hERG current change (%, negative = inhibition) at 10uM": 11.8},
      {"smiles": "O=C(NCc1ccc(F)cc1)NC(=O)c1ccc(Cl)cc1", "hERG current change (%, negative = inhibition) at 10uM": 8.5},
      {"smiles": "Cc1ccc(S(=O)(=O)N(CC(=O)N2CCOCC2)C2CCCCC2)cc1", "hERG current change (%, negative = inhibition) at 10uM": -23.3},
      {"smiles": "O=C(NCCC1=CCCCC1)Nc1ccc2nsnc2c1", "hERG current change (%, negative = inhibition) at 10uM": 8.84},
      {"smiles": "CCOC(=O)CSc1nc(=O)n2ccccc2n1", "hERG current change (%, negative = inhibition) at 10uM": 13.2},
      {"smiles": "Cc1ccc(-n2ncc3c2ncn2c(C)nnc32)cc1C", "hERG current change (%, negative = inhibition) at 10uM": -10.5},
      {"smiles": "CN(C)CCOc1nc(-c2ccccc2)nc2c1oc1ccccc12", "hERG current change (%, negative = inhibition) at 10uM": -44.7},
      {"smiles": "CCCCCCCCCCCCCCCC[n+]1cccc2ccccc21.[I-]", "hERG current change (%, negative = inhibition) at 10uM": -71.2},
      {"smiles": "CC1CN(CCOCCSc2ccccc2)CC(C)O1.Cl", "note": "(stereo not drawn)", "hERG current change (%, negative = inhibition) at 10uM": -14.9},
      {"smiles": "Cc1ccc(-n2cc(CN(C)Cc3ncc[nH]3)c(-c3cccc(C)c3)n2)cc1", "hERG current change (%, negative = inhibition) at 10uM": -34.8},
      {"smiles": "CN(C)c1ccc(S(=O)(=O)N2CCCCC2)cc1NC(=O)C1CSC2(C)CCC(=O)N12", "note": "(stereo not drawn)", "hERG current change (%, negative = inhibition) at 10uM": -22.3},
      {"smiles": "O=S(=O)(c1ccccc1OC(F)(F)F)N1CCN(c2ccnc3cc(Cl)ccc23)CC1", "hERG current change (%, negative = inhibition) at 10uM": -18.4},
      {"smiles": "CCCCOP(=O)(c1ccc(N(C)C)cc1)C(O)c1ccc(N(C)C)cc1", "note": "(stereo not drawn)", "hERG current change (%, negative = inhibition) at 10uM": -5.3},
      {"smiles": "Cc1nn(-c2ccccc2)c(C)c1NC(=O)COc1ccc([N+](=O)[O-])cc1", "hERG current change (%, negative = inhibition) at 10uM": -69.4},
      {"smiles": "CCN(CC)CC(=O)NN=C(c1ccccc1)c1ccccc1", "hERG current change (%, negative = inhibition) at 10uM": -77.6},
      {"smiles": "COc1ccccc1C(=O)N/C(=C\\c1cn(C)c2ccccc12)C(=O)NCCCn1ccnc1", "hERG current change (%, negative = inhibition) at 10uM": 3.22},
      {"smiles": "CCOC(=O)C1CCCCC12C(C#N)=C(N)Oc1n[nH]c(C)c12", "note": "(stereo not drawn)", "hERG current change (%, negative = inhibition) at 10uM": 10.1},
      {"smiles": "CCCn1c(SCC(=O)NC2CCCCC2)nnc1-c1ccncc1", "hERG current change (%, negative = inhibition) at 10uM": 4.24},
      {"smiles": "CCOC(=O)N1CCc2c(sc(NC(=O)CN3CCOCC3)c2C#N)C1", "hERG current change (%, negative = inhibition) at 10uM": -1.09},
      {"smiles": "Cc1ccc(NC(=O)CSCC(=O)Nc2ccccc2N2CCCC2)cc1", "hERG current change (%, negative = inhibition) at 10uM": -13.6},
      {"smiles": "COc1ccc(CCNC(=O)c2cc(-c3ccncc3)nc3c(Cl)cccc23)cc1OC", "hERG current change (%, negative = inhibition) at 10uM": -66.9},
      {"smiles": "Cc1nc2nc(-c3ccc(Cl)cc3)nn2c(C)c1Cl", "hERG current change (%, negative = inhibition) at 10uM": 8.82},
      {"smiles": "O=c1c2[nH]c3cccc(Cl)c3c2ncn1CC1CCCO1", "note": "(stereo not drawn)", "hERG current change (%, negative = inhibition) at 10uM": -9.51},
      {"smiles": "C=CCn1c(SCC(=O)NC(=O)NC2CCCC2)nnc1C1CCCCC1", "hERG current change (%, negative = inhibition) at 10uM": 3.7},
      {"smiles": "c1ccc2oc(C3=NNC(=NC4CC4)SC3)cc2c1", "hERG current change (%, negative = inhibition) at 10uM": -58.5},
      {"smiles": "Cc1ccc(C(=O)N/C(=C/c2ccco2)C(=O)O)cc1", "hERG current change (%, negative = inhibition) at 10uM": -3.15},
      {"smiles": "Cc1c(NC(=O)c2cccc(F)c2)c(=O)n(-c2ccccc2)n1C", "hERG current change (%, negative = inhibition) at 10uM": 20.5},
      {"smiles": "Cc1ccccc1-c1nnn(CC(=O)N2CCN(C(=O)c3ccco3)CC2)n1", "hERG current change (%, negative = inhibition) at 10uM": -40.1},
      {"smiles": "COc1ccc(Cl)cc1C(=O)C1CCCN(Cc2cnc(N3CCOCC3)s2)C1", "note": "(stereo not drawn)", "hERG current change (%, negative = inhibition) at 10uM": -57.6},
      {"smiles": "Cl.NC(=O)c1c(NC(=O)c2ccccc2)sc2c1CCN(Cc1ccccc1)C2", "hERG current change (%, negative = inhibition) at 10uM": 7.85},
      {"smiles": "O=C(c1ccc2ccccc2c1)N1CCN(c2ccccn2)CC1", "hERG current change (%, negative = inhibition) at 10uM": -20},
      {"smiles": "CCOC(=O)C1CCCN(S(=O)(=O)c2cccc3cccnc23)C1", "note": "(stereo not drawn)", "hERG current change (%, negative = inhibition) at 10uM": -14.9},
      {"smiles": "C=CCn1c(COc2ccccc2)nnc1SCC(=O)C(C)(C)C", "hERG current change (%, negative = inhibition) at 10uM": -13.6},
      {"smiles": "CCCc1nc2ccccc2c(=O)n1-c1ccc(C(=O)OCC)cc1", "hERG current change (%, negative = inhibition) at 10uM": 13.5},
      {"smiles": "O=C(NCCS(=O)(=O)N1CCN(c2ccc(F)cc2)CC1)C12CC3CC(CC(C3)C1)C2", "hERG current change (%, negative = inhibition) at 10uM": -10.5},
      {"smiles": "CCCCn1c(NC(=O)c2ccc(F)cc2)c(C#N)c2nc3ccccc3nc21", "hERG current change (%, negative = inhibition) at 10uM": 6.88}
    ]}
  ]
}
